Consider 99 compounds from PubChem BioAssay AID430 (Sanford-Burnham Center for Chemical Genomics, 2006).

Molecules are shown by their SMILES. The whole screen tested about 63,000 compounds, of which about 1,100 (1.7%) were called active. The list comes from a sample in which actives are over-represented; it also holds similar structures and randomly drawn compounds. Potency and affinity values are given separately. Values without a mark were called inactive. No stated cut-off is given here; in the data, active means cytotoxicity above about 50%; inactive means the rest.

The assay in a line: cytotoxicity in HPDE-C7 cells, cell-based, fluorescence, HTS (AID 430).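 Further: cells exposed to compound for 48 hours before viability readout; 0% = vehicle and 100% = reference cytotoxic drug.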 The following applies: HPDE-C7 pancreatic duct cells viability, at 10 µM, hits give high values.
As to `CCOC(=O)C(C)Sc1nc(-c2cccs2)ccc1C#N` (centres undefined), the cytotoxicity was 59.2% (active).

In the case of `C=CCn1c(O)c(C(CC)=NCc2cccnc2)c(=O)[nH]c1=O`, the cytotoxicity is -2.2%.

Turning to `C=C(C)COc1ccc(-c2nc(N)ncc2Oc2ccc(OC)cc2)c(O)c1`, the cytotoxicity is -10.3%.

For the compound `Cc1csc(NC(=O)CSc2nnc(-c3ccc(S(=O)(=O)N4CCCC4)cc3)o2)n1`, the cytotoxicity is -13.8%.

With `CCN(CCO)C(=O)C12CCC(C)(C(=O)C1)C2(C)C` (centres undefined), the cytotoxicity was 5.2%.

`O=S1(=O)C=C(Sc2nnc(-c3ccccc3)o2)c2ccccc21`: the cytotoxicity was 47.8%.

As to `CCC(c1nnnn1C(C)(C)C)N(CCOC)Cc1cc2cccc(C)c2n2nnnc12` (centres undefined), the cytotoxicity is 5.7%.

Turning to `CCc1nc(Nc2ccncc2)c2oc3ccccc3c2n1`, the cytotoxicity is 67.4% (active).

Regarding `COc1ccc(OC)c(-c2cc(C(=O)Nc3c(C)nn(Cc4ccc(Cl)cc4)c3C)no2)c1`, the cytotoxicity was 17.1%.

For `C(=N\n1cnnc1)/c1cccc(OCCOc2ccccc2)c1`, the cytotoxicity is 2.1%.

As for `CC(=NCC1CCCO1)C1=C(O)CC(C)(C)CC1=O` (centres undefined), the cytotoxicity was -12.6%.

Turning to `COc1ccc(OC)c2sc(NC(=O)CCS(=O)(=O)c3ccccc3)nc12`, the cytotoxicity is -0.4%.

Consider `N[C@@H](Cc1ccc(O)c(I)c1)C(=O)O`, for which the cytotoxicity was -10.4%.

With `O=C(Cn1cc2c(n1)CCCC2)NCCc1ccccc1`, the cytotoxicity was -13%.

Regarding `N=c1n(CCOc2ccccc2)c2ccccc2n1CCN1CCOCC1`, the cytotoxicity was -22.8%.

As for `Cc1ccccc1-n1c(N)cc(=O)[nH]c1=S`, the cytotoxicity was -2.2%.

For the compound `CCOC(=O)C1=C(C)NC(SCc2cc(=O)[nH][nH]2)=C(C#N)C1c1cccs1` (centres undefined), the cytotoxicity is 37.1%.

On to `COc1ccc(-n2nc(C(=O)N3CCC(C#N)CC3)c3c4ccccc4n(C)c3c2=O)cc1`, for which the cytotoxicity is -4.7%.

For the compound `CCNC(=O)C1CC(=O)N(c2ccc(Br)cc2)C1` (centres undefined), the cytotoxicity is -12.4%.

As for `COc1cc2nc(-c3cccs3)oc(=O)c2cc1OC`, the cytotoxicity was 16.9%.

With `O=C(Cn1nnc2ccccc2c1=O)NC1CCCc2ccccc21` (centres undefined), the cytotoxicity was -10.4%.

On to `Cc1ccc(CNC(=O)c2cn(C3CCCCC3)c(=O)c3c2c2ccccc2n3C)o1`, for which the cytotoxicity is -4%.

For `O=C(COc1ccccc1)N1CCN(c2ncnc3c2cnn3-c2ccccc2)CC1`, the cytotoxicity is -0.4%.

As to `C=CCn1c(SCC(=O)N2CCOCC2)nc2sc3c(c2c1=O)CCCC3`, the cytotoxicity is -1.2%.

Regarding `O=C1CN(C(=O)COC(=O)COc2ccc3c(c2)CCC3)c2ccccc2N1`, the cytotoxicity is 2.9%.

Regarding `O=C(Nc1ccc(N2CCOCC2)cc1)Nc1ccc2nc(-c3ccco3)c(-c3ccco3)nc2c1`, the cytotoxicity is 76.2% (active).

Take `CCOC(=O)CNc1ncnc2nc[nH]c12`: the cytotoxicity was -3.5%.

As for `COc1ccc(NC(=O)CSc2nc3c(c(=O)n2-c2ccc(F)cc2)SCC3)cc1`, the cytotoxicity was 14.2%.

Take `O=C1CCCC2=C1C(c1cccs1)n1nc(SCc3ccccc3F)nc1N2` (centres undefined): the cytotoxicity was -11.2%.

`CCOC(=O)Nc1sc(=S)n(C)c1C`: the cytotoxicity was -8.2%.

On to `CCC(=O)Nc1nnc(-c2ccco2)o1`, for which the cytotoxicity was -23.7%.

In the case of `COc1ccccc1-c1nnc(NC(=O)c2ccc(S(=O)(=O)N(C)C)cc2)o1`, the cytotoxicity is -2.7%.

For the compound `COc1ccc(CNc2oc(-c3ccccc3)nc2C#N)cc1`, the cytotoxicity was 5.7%.

As to `COC(=O)c1ccc(C)c(NS(=O)(=O)c2ccc3c(c2)OCCO3)c1`, the cytotoxicity was 62.8% (active).

For `CC(C)C(NC(=O)OCc1ccccc1)C(=O)NCC(=O)OC(C)(C)C` (centres undefined), the cytotoxicity was 5.4%.

Take `COc1ccc(-c2nnc(NC(=O)c3cc(Cl)ccc3Cl)o2)cc1`: the cytotoxicity is 33.1%.

As to `COc1cc(C2Nc3cccc4cccc(c34)N2)ccc1OC(C)=O`, the cytotoxicity was 41.1%.

Regarding `Cc1cc(C(=O)Nc2ccc(S(=O)(=O)N3CCCC3)cc2)cs1`, the cytotoxicity was -11.4%.

As to `CCN(CC)c1ccc(C2Nc3cccc4cccc(c34)N2)c(O)c1`, the cytotoxicity is 30.4%.

As for `COc1cc(C2=NOC(C(=O)NCc3ccco3)C2)cc(OC)c1OC` (centres undefined), the cytotoxicity is 32.6%.

As to `COc1ccccc1-n1c(=O)oc2ccc(Cl)cc2c1=O`, the cytotoxicity was 59.7% (active).

On to `O=C(NCC1COCCO1)C1CCN(S(=O)(=O)c2ccccc2)CC1` (centres undefined), for which the cytotoxicity was -6.9%.

With `CCOc1ccc(-c2[nH]ncc2Oc2cccc(OC)c2)c(O)c1`, the cytotoxicity was 55.5% (active).

As to `CCOc1ccc(N(CC(=O)Nc2ccccc2C)S(=O)(=O)c2c(C)noc2C)cc1`, the cytotoxicity is 65.3% (active).

Take `O=C(NCc1ccccn1)c1ccc(=O)oc1`: the cytotoxicity is 0.8%.

Regarding `COc1ccc(C2=NOC(C(=O)N3CCOCC3)C2)cc1OC` (centres undefined), the cytotoxicity is -3.2%.

Take `CC(=O)Nc1ccc(-c2cn3ccsc3n2)cc1`: the cytotoxicity is 10.2%.

Regarding `OC(Cn1cncn1)c1ccc(Cl)cc1Cl` (centres undefined), the cytotoxicity is 1.1%.

As to `COc1ccc(C2=CC(c3ccc(C)cc3)n3nnnc3N2)cc1` (centres undefined), the cytotoxicity was -1.9%.

For the compound `Cc1onc(-c2ccccc2)c1C(=O)Nc1cccc2nsnc12`, the cytotoxicity is -11.7%.

As for `Cc1cc(C(=O)COC(=O)c2ccc3c(c2)OCO3)c(C)n1Cc1cccs1`, the cytotoxicity was -3.8%.

For `O=C(Nc1ccc2oc(-c3ccccc3)nc2c1)c1cccnc1`, the cytotoxicity is 18.1%.

For `Cc1cc(NCCCN)nc(-c2ccccc2O)n1`, the cytotoxicity was 16.4%.

`COc1ccccc1-c1cc(C(=O)NCc2ccccc2)no1`: the cytotoxicity was 17.1%.

For `CCC(Sc1nccn1C)C(=O)Nc1cccc2ccccc12` (centres undefined), the cytotoxicity is -6.2%.

As to `C[C@]12CC[C@@H]3c4ccc(O)cc4CC[C@H]3[C@@H]1CCC2=O`, the cytotoxicity is 12.1%.

`COCC(=O)Nc1nc2n(n1)C(c1ccc(OC)cc1)CC(c1ccc(OC)cc1)N2` (centres undefined): the cytotoxicity is 2.7%.

As for `CCOC(=O)COc1cccc2c(=O)n(CC(=O)N3CCN(C(=O)OCC)CC3)ccc12`, the cytotoxicity was -9.2%.

As for `Cc1ccccc1-n1c(C)nc2ccccc21`, the cytotoxicity was -11.6%.

For the compound `c1ccc(-c2ccc(-c3ccccn3)nn2)nc1`, the cytotoxicity is 0.9%.

On to `CCOc1ccc(-c2ncncc2-c2ccc(OC)cc2)c(O)c1`, for which the cytotoxicity was -11.9%.

Turning to `O=C(Nc1cccc(-c2nnc(-c3ccccc3)o2)c1)c1ccco1`, the cytotoxicity was -6.9%.

On to `COc1cc2nc(NC(=O)c3ccccc3)[nH]c(=O)c2cc1OC`, for which the cytotoxicity was 13.3%.

Turning to `COc1ccc(OC)c(-c2nc(C)sc2CC(=O)O)c1`, the cytotoxicity is -6.4%.

As for `CCS(=O)(=O)CCSc1nc2ccccc2s1`, the cytotoxicity is -17.4%.

Consider `CC1(C)Cc2c(C#N)c(SCCOc3ccccc3)nc(N3CCOCC3)c2CO1`, for which the cytotoxicity was 59.4% (active).

Regarding `COc1cccc(OCC(O)CN2CCC(C)CC2)c1` (centres undefined), the cytotoxicity is 0.1%.

As to `Cc1ccc(C2CC(=O)c3cnc(N4CCN(c5ccccc5)CC4)nc3C2)cc1` (centres undefined), the cytotoxicity is 9.3%.

Turning to `COc1ccc2c(c1)c(C(O)CN1CCN(Cc3ccc4c(c3)OCO4)CC1)c(C)n2C` (centres undefined), the cytotoxicity was 21.3%.

`COc1ccc(C2=NOC(C(=O)NCC(C)C)C2)cc1` (centres undefined): the cytotoxicity was -14.9%.

Turning to `O=C(CN(CCc1ccccc1)C(=O)CNS(=O)(=O)c1ccccc1)NCC1CCCO1` (centres undefined), the cytotoxicity was -10.5%.

In the case of `COc1cccc(NC(=O)c2ccccc2-c2nc(-c3cccc(C)c3)no2)c1`, the cytotoxicity is 24.8%.

With `N#CCSc1n[nH]c2nc3c(c(=O)n12)C1(CCCC1)Cc1ccccc1-3`, the cytotoxicity was 54.9% (active).

On to `CCOc1ccccc1N1CCN(Cc2cccc(OC)c2OC)CC1`, for which the cytotoxicity is -10.5%.

In the case of `O=C(COc1ccccc1)N1CCN(C(=O)c2cccc(F)c2)CC1`, the cytotoxicity was -40.5%.

On to `Cc1cc(C)c2nc(N3CCCN(C(=O)c4ccco4)CC3)c(C#N)cc2c1`, for which the cytotoxicity was 57.4% (active).

As for `CCN(CC(=O)Nc1ccccc1C(=O)OC)S(=O)(=O)c1ccc(OC)cc1`, the cytotoxicity is 1.1%.

For `O=S1(=O)Nc2c(ccc3cccnc23)-c2ccccc21`, the cytotoxicity was 90.9% (active).

Consider `Cc1ccc(Nc2nc(N3CCOCC3)nc(N3CCOCC3)n2)cc1`, for which the cytotoxicity was 8.7%.

For `CCOC(=O)c1ccccc1NC(=O)COC`, the cytotoxicity is -3.8%.

Regarding `CC(C)c1nnc(NC(=O)c2c(O)c3cccc4c3n(c2=O)CCC4)s1`, the cytotoxicity was 46.3%.

For the compound `COc1ccc(NC(=O)c2cc(-c3cc(C)cc(C)c3O)n[nH]2)cc1Cl`, the cytotoxicity is 59.6% (active).

For the compound `Cc1ccc2nc3ccc(N4CCCC4)nn3c(=O)c2c1`, the cytotoxicity was 4.6%.

For the compound `O=C(NCCC1=CCCCC1)C1CC(=O)N(C2CCCCC2)C1` (centres undefined), the cytotoxicity was 1.5%.

`COc1ccc(CCNC(=O)COc2nsnc2N2CCOCC2)cc1OC`: the cytotoxicity is -12.4%.

On to `COCCOC(=O)c1[nH]c2c(c1C)C(=O)CC(c1ccccc1)C2` (centres undefined), for which the cytotoxicity was 50.6% (active).

Take `CCCNC(=O)NC(=O)COC(=O)c1ccc(OC)c(S(=O)(=O)N2CCCc3ccccc32)c1`: the cytotoxicity is 0.1%.

In the case of `Cc1cc2ccccc2n1CCNC(=O)c1ccc(S(=O)(=O)N2CCOCC2)cc1`, the cytotoxicity is -3.1%.

In the case of `CCN(C(C)=O)c1nnc(CSc2nc3ccccc3s2)s1`, the cytotoxicity was 12.1%.

`COc1cc(OC)cc(-n2c3nc4ccccc4nc3c3c(=O)n(CC4CCCO4)cnc32)c1` (centres undefined): the cytotoxicity was -11.1%.

As for `c1ccc(C2=Nn3c(nnc3-c3n[nH]c4c3CCC4)SC2)cc1`, the cytotoxicity was 8.7%.

`Cc1ccc(-n2nnc3c(=O)n(Cc4ccccc4C)cnc32)cc1`: the cytotoxicity is 0.5%.

For `Cc1ccc(C)c(N2CCN(C(=O)c3ccc(CS(=O)(=O)c4ccccc4C)o3)CC2)c1`, the cytotoxicity was 55.6% (active).

Turning to `OC(CN1CCN(c2cccc(C(F)(F)F)c2)CC1)c1c[nH]c2ccccc12` (centres undefined), the cytotoxicity is 26.7%.

Consider `N#C/C(C(=O)Oc1ccccc1)=C1\C=CC=CN1`, for which the cytotoxicity was 1.2%.

On to `CC(C(=O)Nc1sccc1C(N)=O)N1C(=O)C2CC=CCC2C1=O` (centres undefined), for which the cytotoxicity is -1.9%.

With `O=C(Oc1ccc2c(c1)OCO2)c1cccs1`, the cytotoxicity is -3.4%.

As to `CC(=O)Nc1ccc(S(=O)(=O)N2CCN(c3cc(C)ccc3C)CC2)cc1`, the cytotoxicity is 7.6%.

For `O=C(Nc1ccc(N2CCCCC2)cc1)c1ccc(F)cc1`, the cytotoxicity was 23.5%.
